Source: PubChem
Shown are actives, neighbours in structure and some others; about 21% of the full set was active somewhere.
NS1 function inh – inhibitors of influenza NS1 protein function | Potency, µM (series often up to 46.1 µM), inactives show top-dose activity, positive = more growth | AID 2326 | actives 0.4% (n = 270,000); also: potency is read from the fitted curve at half-maximal effect; actives are rising curves; nearly all actives have a fitted effect of over 50% in size
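S. cerevisiae expressing influenza A NS1, grown in glucose, washed, then diluted 1:100 into pH 6.0 -URA galactose medium with 23 nl compound. Growth recovery read as OD600; NS1-free strain serves as control.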
Shiga inhibitor – Shiga toxin inhibition | Vero cells, Shiga toxin protein synthesis inhibition reporter | inhibition, % at 38.7 µM | actives 9.2% (n = 290,000) | AID 2315; in the data active = inhibition mostly above about 28%, no sharp cut-off; inactive = mostly below about 43%; also: 0% is about no effect
Pf growth 48h – P. falciparum growth inhibition at 48 hours (one generation) | actives 5.9% (n = 310,000) | P. falciparum luciferase growth in erythrocytes, 48 h | Potency, µM (highest dose often 28.7 µM), for inactives: top-dose activity change, negative = inhibition, usual class: inhibitors; active = well fitted inhibition curve with a large enough effect; inconclusive = small, poorly fitted or top-dose-only effect, or another doubt; inactive = no such curve, though single readings can be large or run the other way; also: potency is read from the fitted curve at half-maximal effect; % is scaled to controls: 0 for no effect and ±100 for the full control effect
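First compound was added to culture medium, then infected red cells at 0.1% parasitemia and 2% hematocrit (final). After incubation at 37 C under 5% CO2, luciferase detection reagent was dispensed and light output recorded.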
Pf growth 96h – inhibits malaria parasite growth, 96 h | actives 6.9% (n = 320,000) | AID 504834 | Potency, µM (titrated, usually from 28.7 µM), for the others: at the top dose activity change, negative = inhibition, usual class: inhibitors | P. falciparum luciferase reporter growth, 96 h; active = well fitted inhibition curve with a large enough effect; inconclusive = small, poorly fitted or top-dose-only effect, or another doubt; inactive = no such curve, though single readings can be large or run the other way; also: potency is read from the fitted curve at half-maximal effect; % is scaled to controls: 0 for no effect and ±100 for the full control effect
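Compounds incubated with erythrocytes infected by luciferase-expressing P. falciparum (2% hematocrit, 0.05% parasitemia final) for 96 hours, 37 C in 5% CO2. Growth inhibition scored as decreased luciferase luminescence.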
CHX counter – affects cycloheximide protein synthesis inhibition readout, counter-screen. max response, %. cell reporter, cycloheximide protein synthesis inhibition counterscreen. actives 12% (n = 300,000). AID 2314; in the data active = max response mostly above about 13%, no sharp cut-off; inactive = mostly below about 14%; also: read at 38.3 µM for the half of the compounds with a filed dose; 0% is about no effect
SARS PLP yeast – inhibitors of SARS-CoV papain-like protease in yeast. Potency, µM (doses to about 32.9 µM), for inactives: at the highest dose activity, positive = growth rescue, actives largely listed as activators. S. cerevisiae expressing SARS-CoV PLpro, growth rescue. actives 0.19% (n = 330,000). AID 485353; also: potency is read from the fitted curve at half-maximal effect; 0% is about no effect; nearly all actives have a fitted effect of over 55% in size
Active calls of the source: *; ? = inconclusive; . = no result given; [ ] = dose if it differs, or a comment. Unless noted, calls follow the shape of the full dose curve.

SMILES	NS1 function inh	Shiga inhibitor	Pf growth 48h	Pf growth 96h	CHX counter	SARS PLP yeast
O=C(CN1CCN(Cc2ccccc2Cl)CC1)N/N=C/c1ccccn1	-1.6%	-4.7	-17.5%	?	7.1	-1.0%
CC(=O)N1CC(C)Oc2ccc(S(=O)(=O)NC(CC(=O)O)c3ccc(C)cc3C)cc21 (configuration not stated)	-3.8%	-3.8	37.5%	?	-2.9	-0.1%
CSc1ccc(CN(C)C(C)C(=O)NCc2ccccc2)cc1 (configuration not stated)	.	-9.9	8.3%	?	-7.7	-1.3%
O=C(NCCc1ccc(Cl)cc1)c1n[nH]c2ccccc12	.	40.4*	2.9%	33.6%	15.8	-7.8%
Cc1ccc(C2C(C#N)=C(N)Oc3cc(C)oc(=O)c32)o1 (configuration not stated)	-43.9%	-8.5	13.8%	20.6%	-3.4	-4.6%
S=C(NCc1cccs1)Nc1ccc(Br)cc1Cl	-9.1%	81.3*	25.7%	-4.8%	44.4*	21.7%
Cn1c2ccccc2c(=O)c2c(=O)n(Cc3ccccc3)c(-c3ccc(F)cc3)nc21	3.7%	-10.8	?	5.22µM*	-1.9	0.2%
Cc1ccc(C)c(N(C(=O)c2ccco2)C(C(=O)NC2CCCC2)c2ccco2)c1 (configuration not stated)	7.4%	-5.2	?	-8.3%	-3.3	-0.3%
COc1ccccc1-c1nc(-c2ccc(Br)o2)no1	-42.4%	145.6*	.	?	97.0*	9.7%
CC1COc2ccccc2N1C(=O)c1ccc(Cl)cc1 (configuration not stated)	-5.1%	9.3	7.9%	32.4%	-4.4	0.4%
CCCOc1cccc(-c2cc(C(=O)N/N=C/c3ccccn3)c3ccccc3n2)c1	-42.5%	42.2*	11.7µM*	9.28µM*	21.1*	4.3%
COc1cc(N=Nc2ccc3ccccc3c2)ccc1O	-155.9%	.	164.5%	122.2%	46.8*	-17.2%
O=C(NNc1nc2ccc(F)cc2s1)c1cccc(F)c1	.	85.0*	?	?	42.0*	-2.4%
O=C(CCS(=O)(=O)c1ccc(Br)cc1)NCc1ccc(F)cc1	0.4%	-13.0	40.7%	10.4µM*	17.0	0.7%
O=C(Nn1cnc2ccccc2c1=O)c1cccc(Cl)c1	.	32.5	84.9%	27.0%	43.6*	0.1%
CCOC(=O)c1c(NC(=S)NNS(=O)(=O)c2ccc(Br)cc2)sc2c1CCCCC2	-24.3%	-17.9	?	?	-2.3	9.6%
Cc1ccccc1OCC(=O)OC(C)C(=O)NC1CCCC1 (configuration not stated)	.	.	-4.9%	-6.9%	.	-0.9%
Cc1[nH]c2ccccc2c1/C=C(\C#N)C(=O)NC(C)c1ccccc1 (configuration not stated)	4.9%	-5.3	?	?	-2.9	-42.4%
O=C(CSc1ccc2ccccc2n1)N1CCC(c2noc3ccc(F)cc23)CC1	27.8%	-3.9	?	?	2.5	-20.7%
Cc1ccc(-c2nc(N/N=C/c3ccncc3)c3ccccc3n2)cc1	2.5%	75.9*	.	?	54.7*	12.0%
Clc1ccc(/C=N/NC2=Nc3cccc4cccc2c34)cc1	10.6%	85.3*	156.8%	82.5%	24.3*	-23.9%
NC1=Nc2cccc3cccc1c23	-4.6%	-3.9	?	?	8.2	1.2%
O=c1[nH]c(=S)[nH]c(O)c1N=Nc1cc2c(cc1[N+](=O)[O-])OCO2	.	-11.3	19.4%	35.2%	-1.9	6.8%
COc1cccc(CNC(=O)Cn2ccc3cc(S(=O)(=O)N4CCCCCC4)ccc32)c1OC	10.2%	18.1	?	?	2.2	-4.9%
Cn1c(-c2ccc(F)cc2)cnc1SCC(=O)N1CCCCC1	-6.6%	38.0	.	3.4%	33.4*	2.0%
SMILES	NS1 function inh	Shiga inhibitor	Pf growth 48h	Pf growth 96h	CHX counter	SARS PLP yeast
CCOC(=O)c1c(/N=C/C2=C(O)CC(C)(C)CC2=O)sc2c1CCCC2	-1.8%	22.8	54.2%	5.8%	10.6	0.5%
O=C(CN1C(=O)NC2(CCCC2)C1=O)Nc1cc(Cl)ccc1Oc1ccccc1	.	.	?	?	.	0.6%
COc1cc(SC)ccc1C(=O)NCCOc1ccc(C)c(C)c1	-8.1%	-5.3	-23.2%	-93.3%	2.7	-7.1%
CCOC(=O)c1c(NC(=O)CN2CCOCC2)sc(C(=O)NC)c1C	-4.5%	-26.3	.	?	8.5	1.2%
O=C(CCN1C(=O)c2ccccc2S1(=O)=O)NCc1ccc(F)cc1	.	.	3.5%	32.5%	.	4.5%
COCC(C)n1c(C)cc(C(=O)COc2ccc(S(=O)(=O)N3CCOCC3)cc2Cl)c1C (configuration not stated)	12.9%	-2.4	13.1µM*	.	6.3	0.2%
O=C(Nc1ccc([N+](=O)[O-])cc1)Nc1ccc(OC(F)F)c(Cl)c1	-23.6%	-9.2	1.85µM*	-14.6%	-5.8	-122.6%
CC(C)(C)OC(=O)NC1CC2CCCC(C1)N2Cc1ccccc1 (configuration not stated)	28.1%	5.4	?	?	1.3	10.6%
CCNc1nc(NCC)n2c(SCC(=O)Nc3ccc(NC(C)=O)cc3)nnc2n1	.	.	?	?	.	8.7%
O=C1NC(c2ccccc2)=CC(c2ccccc2O)N1 (configuration not stated)	.	.	6.8%	16.2%	.	0.4%
COc1cccc(N(C(=O)c2ccco2)C(C(=O)NC2CCCC2)c2ccc(N(C)C)cc2)c1 (configuration not stated)	-19.0%	17.2	0.0%	16.4%	19.8*	?
Cc1cc(OCc2cc(C(=O)NCc3csc(C(C)C)n3)no2)cc(C)c1Cl	-11.2%	7.3	64.8%	-2.5%	20.0*	0.7%
CN(c1cccc(NC(=O)CN(c2cccc(Cl)c2)S(=O)(=O)c2ccc(Cl)cc2)c1)S(C)(=O)=O	5.9%	-14.5	?	0.9%	-1.3	4.8%
CCOCCOc1cccc(C(=O)NC(C)c2ccc3ccccc3c2)c1 (configuration not stated)	5.6%	-5.3	-12.0%	?	-2.3	2.6%
COc1cc(/C=N/Nc2nncn2/N=C/c2ccc(O)c(OC)c2)ccc1O	.	48.4*	87.7%	5.9%	12.8*	-3.4%
Cc1cccc(-c2noc(-c3ccc(Cl)cc3[N+](=O)[O-])n2)c1	4.1%	81.7*	71.8%	-0.3%	42.1*	0.9%
Cc1oc(-c2ccccc2F)nc1CSCC(=O)NC1CCC(C)CC1 (configuration not stated)	-40.1%	-4.5	20.2%	-26.6%	1.2	-7.6%
Cc1ccsc1C(=O)N/N=C/C=C/c1ccccc1[N+](=O)[O-]	-6.7%	117.4*	.	88.8%	29.8*	7.6%
Nc1nc(N)c2nc(-c3ccccc3)c(N)nc2n1	?	-17.0	1.69µM*	3.79µM*	-3.9	-3.1%
O=[N+]([O-])c1ccc(S(=O)(=O)N(CCCN2CCOCC2)Cc2cccs2)cc1	.	-7.0	11.0%	?	-4.9	-0.6%
CC1CCCCC1NC(=O)CCS(=O)(=O)c1ccc2c(c1)NC(=O)CS2 (configuration not stated)	-0.8%	-4.0	-12.4%	40.4%	-8.9	3.1%
CCOc1cccc(CN2CCC(n3nccc3NC(=O)CCCc3ccccc3)CC2)c1	2.0%	-11.4	10.4µM*	?	2.5	5.9%
